Screening results deposited in PubChem by Broad Institute.
esBAF inh = blocks esBAF chromatin remodeling in mouse ES cells; reporter increase, % at 12.5 µM; Bmi1-luciferase knock-in reporter, 24 h; 100% = twice the neutral-well signal; hit rate 2% among 350,000; in the data active = activation above about 40%; inconclusive = no clear call, values can overlap the other calls;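 also: a rise in the Bmi1 reporter signal indicates esBAF inhibition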
Statin myotox sup = protects C2C12 myotubes from simvastatin toxicity | ATP luminescence, 48 h; scaled: DMSO 0, geranylgeraniol control 100 | rescue of ATP level, % at 7.49 µM | hit rate 0.78% among 330,000 | AID 602340;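 active = mean ATP rescue above about 67%, or every replicate alone reaching that limit, limit read from the data, passing the limit was not always enough; inconclusive = no clear call, values can overlap the other calls; inactive = mean under the limit and some replicate under it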;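 also: myotubes were challenged with 10 µM simvastatin during compound exposure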
Wnt act = activates Wnt/beta-catenin signaling in a reporter cell assay | hit rate 1.2% among 300,000 | activation, % at 9.35 µM | AID 743398 | activator, plate reader; in the data active = activation above about 30%, passing the limit was not always enough; inconclusive = no clear call, values can overlap the other calls
MITF act = activators of MITF-driven TRPM1 promoter activity in SK-MEL-5 cells. activation, % at 12.5 µM. hit rate 0.75% among 300,000. SK-MEL-5 TRPM1-promoter luciferase, 24 h; % of positive control, neutral wells = 0;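 active = mean activation of at least 80% with every replicate also reaching 80%; inconclusive = mean reaches 80% but some replicate falls short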
Of the large screens only hits and unclear results are named; the others gave an inactive call. Only some compounds are listed: those with a hit (about 3% of all), similar ones and a draw of the others.

Cc1cccc(C)c1OCc1cc(C(=O)N2CCC(c3ccccc3)CC2)no1	none
COC(=O)C[C@H]1CC[C@H](NC(=O)Nc2ccc(C(F)(F)F)cc2)[C@@H](CO)O1	none (no result: Wnt act, MITF act)
CO[C@H]1CN(C)C(=O)c2cc(NC(=O)c3cc(C)on3)ccc2OC[C@@H](C)N(CC2CC2)C[C@@H]1C	none (no result: Wnt act, MITF act)
COc1ccc(-c2cc(-c3ccccc3)n[nH]2)c(O)c1	esBAF inh 83
CCC(c1nnc(SCc2nc3ccccc3s2)n1Cc1ccccc1)N(C)C (centres undefined)	esBAF inh 70 (no result: Wnt act)
CCN1C(=O)CSC1=Nc1ccc(C(=O)O)cc1	none
Cc1noc(C)c1S(=O)(=O)N(C)C[C@@H]1Oc2ccc(NC(=O)Nc3cccc4ccccc34)cc2CC(=O)N([C@@H](C)CO)C[C@@H]1C	none (no result: Wnt act, MITF act)
Cc1ccc(-n2nnc3ccccc3c2=O)cc1C	MITF act 86 (no result: Wnt act)
Cc1ccc(NC(=O)C(=O)NC2CCCCC2)cc1	MITF act inconclusive (no result: Wnt act)
O=C(Nc1ccc(CN2CCOCC2)cc1)c1ccc(F)cc1	none
Cc1cccc(C)c1OCc1cc(C(=O)N2CCN(c3ccccn3)CC2)no1	none
CC(C)(C)C(=O)Nc1nc2c(s1)CN(Cc1ccccc1)CC2	none (no result: esBAF inh, Statin myotox sup)
CCN(CC)c1ccc(NC(=O)c2cncc(Br)c2)cc1	none (no result: esBAF inh, Statin myotox sup, Wnt act)
O=C(COc1ccccc1)Nc1nn[nH]n1	Statin myotox sup 112
CN(C(=O)c1cc2c(=O)n3ccccc3nc2n1C)C1CCCCC1	Wnt act 37
CCOC(=O)C1(Cc2cccc(Cl)c2)CCCN(C(=O)c2c(CC)noc2C)C1 (centres undefined)	none
C[C@@H]1CCCCO[C@H](CN(C)C(=O)C2CCCCC2)[C@@H](C)CN([C@H](C)CO)C(=O)c2cc(NC(=O)Cc3ccccc3)ccc2O1	none (no result: Wnt act, MITF act)
Cc1sc(NC(=O)c2ccc(Cl)s2)c(C(N)=O)c1C	Wnt act 42
Cc1ccc(NC(=O)c2cccc(OC(F)F)c2)c(OC(F)F)c1	none
C[C@H](NC(=O)C[C@@H]1CC[C@@H](NC(=O)Nc2ccc3c(c2)OCO3)[C@H](CO)O1)c1ccccc1	none (no result: Wnt act, MITF act)
COc1ccc(NC(=O)C2C3C=CC(C3)C2C(=O)O)cc1 (centres undefined)	none (no result: esBAF inh, Statin myotox sup)
COc1ccc(C(=O)/C(=C/N(C)C)S(=O)(=O)c2ccccc2)cc1	MITF act 94 (no result: esBAF inh, Statin myotox sup)
Cc1nc(NC(=O)c2ccccc2)nc2cc3c(cc12)OCO3	esBAF inh 49
COc1cccc(N=c2oc3ccccc3cc2-c2nc3ccccc3[nH]2)c1	Wnt act 47
Cc1noc(C)c1NC(=O)Nc1ccc2c(c1)C(=O)N([C@H](C)CO)C[C@H](C)[C@H](CN(C)C(=O)Nc1ccccc1)OCCCC[C@H](C)O2	none (no result: Wnt act, MITF act)
COCCNC(=O)[C@H]1[C@H](CO)[C@H]2Cn3c(ccc(C4=CCCCC4)c3=O)[C@@H]1N2C(=O)C1CC1	none (no result: Wnt act, MITF act)
C[C@H]1CN([C@@H](C)CO)C(=O)c2cccc(NC(=O)Nc3ccc(C(F)(F)F)cc3)c2O[C@@H]1CN(C)Cc1ccc(-c2ccccc2)cc1	none (no result: Wnt act, MITF act)
CO[C@@H]1CN(C)C(=O)c2cc(NC(=O)C3CCCCC3)ccc2OC[C@H](C)N(C)C[C@@H]1C	none (no result: Wnt act, MITF act)
O=C(C[C@@H]1C=C[C@@H](NC(=O)Nc2ccc(F)cc2)[C@@H](CO)O1)NCc1ccccn1	none (no result: Wnt act, MITF act)
Cc1ccnc(NC(=O)Cc2ccc(-c3ccccc3)cc2)c1	none (no result: esBAF inh, Statin myotox sup)
CN1C(=O)c2cc(NC(=O)c3ccccc3)ccc2OC[C@H]2O[C@@H](CC(=O)O)CC[C@H]21	none (no result: Wnt act, MITF act)
COc1cc(SC)ccc1C(=O)Nc1nc(C)cc(C)n1	none (no result: MITF act)
N#CC(Cc1cccs1)c1nc2ccccc2[nH]1 (centres undefined)	none (no result: MITF act)
Cn1nccc1C(=O)Nn1cnnc1	Statin myotox sup 118 (no result: Wnt act)
COc1ccccc1NC(=O)COc1ccccc1C(=O)c1cnn(-c2ccccc2)c1	Wnt act 50 (no result: esBAF inh, Statin myotox sup)
COc1ccccc1NC(=O)C(=O)N/N=C(\C)CC(=O)Nc1ccccn1	none
CCCC(=O)Nc1ccc2c(c1)C(=O)N(C)[C@H]1CC[C@H](CC(=O)NCC3CC3)O[C@H]1CO2	none (no result: Wnt act, MITF act)
Cc1ccc(N2C(N)=NC(N)=NC2(C)C)c(C)c1	Statin myotox sup 110
CO[C@@H]1CN(C)C(=O)c2cc(NS(C)(=O)=O)ccc2OC[C@@H](C)N(S(C)(=O)=O)C[C@@H]1C	none (no result: Wnt act, MITF act)
Oc1oc(-c2ccc(Br)cc2)nc1/C=N/c1ccccn1	Wnt act 37 (no result: esBAF inh, Statin myotox sup)
O=C(c1ccco1)N1CCN(C(=O)c2ccc(-c3ccccc3Cl)o2)CC1	esBAF inh 56, MITF act inconclusive
CCCCc1noc2c1/C(=N\O)CC(c1ccccc1)C2 (centres undefined)	esBAF inh 59
C/C=C/c1cnc2c(c1)C(=O)N([C@@H](C)CO)C[C@@H](C)[C@H](CN(C)S(=O)(=O)c1cn(C)cn1)O2	none (no result: Wnt act, MITF act)
CC(C)NC(=O)c1ccc(-c2ccccc2C(F)(F)F)o1	esBAF inh 47 (no result: Wnt act)
C/C(=N\NC(=O)c1cc(Br)ccc1O)c1cccs1	Wnt act inconclusive, MITF act 81
C[C@@H]1CN([C@@H](C)CO)C(=O)Cc2cc(NC(=O)Cc3cn(C)c4ccccc34)ccc2O[C@H]1CN(C)Cc1ccc(Oc2ccccc2)cc1	Statin myotox sup 76 (no result: Wnt act, MITF act)
COc1ccc(-c2nc3ccc(C)cn3c2NCc2ccc3c(c2)OCO3)cc1	Wnt act inconclusive
C[C@H](CO)N1C[C@H](C)[C@H](CN(C)S(=O)(=O)c2ccc(C#N)cc2)Oc2ncc(-c3cc4ccccc4o3)cc2C1=O	Statin myotox sup 95 (no result: Wnt act, MITF act)
Fc1ccccc1NC(=S)NCCc1ccccc1	esBAF inh 49, Statin myotox sup 156 (no result: MITF act)
COc1ccc(Br)cc1/C=N/NC(=O)c1ccc(COc2ccc3c(c2)CCC3)o1	esBAF inh 56 (no result: Statin myotox sup)
Cc1cc(C)c2c(CN3CCN(Cc4ccc5c(c4)OCO5)CC3)cc(=O)oc2c1	Statin myotox sup 150 (no result: Wnt act)
CNC[C@H]1Oc2ccc(NS(=O)(=O)c3ccc(Cl)cc3)cc2C(=O)N([C@@H](C)CO)C[C@H]1C	none (no result: Wnt act, MITF act)
COc1ccc(C2=NNC(=O)CC2)cc1	none (no result: esBAF inh, Statin myotox sup)
O=C(NC1CCC1)[C@H]1[C@H](CO)[C@H]2Cn3c(ccc(/C=C/c4ccccc4)c3=O)[C@H]2N1Cc1cncnc1	none (no result: Wnt act, MITF act)
C/C(=N/NC(=O)c1cccs1)c1ccc(NC(=O)COc2ccc(Cl)cc2)cc1	esBAF inh 50 (no result: Wnt act)
C[C@@H]1CN([C@@H](C)CO)C(=O)Cc2cc(NS(=O)(=O)c3cn(C)cn3)ccc2O[C@H]1CN(C)Cc1ccccc1	none (no result: Wnt act, MITF act)
COc1ccc(C(=O)Nc2nc3ccccc3[nH]2)cc1S(=O)(=O)N1CCCC1	esBAF inh 45 (no result: Statin myotox sup)
O=C(C[C@@H]1CC[C@H](NC(=O)Nc2cccc(F)c2)[C@H](CO)O1)NCC1CCCCC1	none (no result: Wnt act, MITF act)
C/C(=N\NC(=O)c1ccc(CN2CCOCC2)cc1)c1ccc(NC(=O)c2ccccc2)cc1	esBAF inh 66
COc1ccc(NC(=O)Nc2ccc(F)c(Cl)c2)cc1	Wnt act 45, MITF act 127 (no result: esBAF inh, Statin myotox sup)
